Data published in PubChem BioAssay AID1159580 (chemical genetic matrix, 2015).
Values joined by “and” are separate entries in the source; they are usually repeats but may differ in a detail not shown here. Equal entries are not always repeated. Screen size: about 5,500 compounds; about 2,000 (36%) were called active. Another 18% or so got no clear call; they are omitted. No stated cut-off is given here; in the data, active means normalized growth mostly below about 0.91 (no sharp cut-off); inconclusive means no clear call, values can overlap the other calls; inactive means mostly above about 0.92. The list shows a part of the results.

Experiment: chemical genetic growth profiling, strain panel (AID 1159580);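 further: tested at 20 µM; growth read once vehicle control cultures reached saturation at 30 °C; 1 = growth at the plate median or of vehicle wells; lower values mean less growth of the strain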
Details: S. cerevisiae deletion strains, growth OD

Measured: normalized growth

Cc1cc(O)cc(=O)o1
inactive: locus YAL013W, strain DEP1, hits give low values 0.999 | locus YAL021C, strain ccr4, hits give low values 0.991 | locus YAL026C, strain drs2, hits give low values 0.998 | locus YAL030W, strain snc1, hits give low values 0.993 | locus YBL061C, strain skt5, hits give low values 1 | locus YBR009C, strain hhf1, hits give low values 0.997 | locus YBR021W, strain FUR4, hits give low values 0.985 | locus YBR023C, strain chs3, hits give low values 1.01 | locus YBR171W, strain sec66, hits give low values 0.988 | locus YBR229C, strain ROT2, hits give low values 0.992 | locus YBR231C, strain swc5, hits give low values 1.02 | locus YBR279W, strain paf1, hits give low values 1 | locus YCL011C, strain gbp2, hits give low values 0.991 | locus YCL016C, strain dcc1, hits give low values 0.991 | locus YCL029C, strain bik1, hits give low values 0.974 | locus YCL069W, strain vba3, hits give low values 1.01 | locus YCR088W, strain abp1, hits give low values 0.991 | locus YDL005C, strain med2, hits give low values 1.01 | locus YDL035C, strain GPR1, hits give low values 1.02 | locus YDL040C, strain nat1, hits give low values 1 | locus YDL074C, strain BRE1, hits give low values 1.01 | locus YDL101C, strain DUN1, hits give low values 0.988 | locus YDL134C, strain PPH21, hits give low values 1.03 | locus YDL185W, strain tfp1, hits give low values 0.971 | locus YDL192W, strain arf1, hits give low values 0.994 | locus YDR001C, strain nth1, hits give low values 0.989 | locus YDR069C, strain doa4, hits give low values 1.03 | locus YDR101C, strain arx1, hits give low values 0.971 | locus YDR137W, strain rgp1, hits give low values 0.998 | locus YDR150W, strain NUM1, hits give low values 1.01 | locus YDR159W, strain sac3, hits give low values 1.02 | locus YDR162C, strain NBP2, hits give low values 1.02 | locus YDR195W, strain ref2 0.979 | locus YDR297W, strain sur2, hits give low values 1.02 | locus YDR318W, strain mcm21, hits give low values 1.02 | locus YDR334W, strain swr1, hits give low values 0.989 | locus YDR335W, strain msn5, hits give low values 1 | locus YDR388W, hits give low values 0.992 | locus YDR392W, strain spt3, hits give low values 1.03 | locus YDR502C, strain sam2, hits give low values 1 | locus YEL003W, strain gim4, hits give low values 0.992 | locus YEL037C, strain rad23, hits give low values 0.994 | locus YEL061C, strain CIN8 (second series), hits give low values 0.992 | locus YEL061C, strain CIN8, hits give low values 1 | locus YER015W, strain faa2, hits give low values 1.01 | locus YER016W, strain bim1, hits give low values 0.994 | locus YER110C, hits give low values 0.986 | locus YER111C, strain swi4, hits give low values 1.01 | locus YER155C, strain BEM2 (second series), hits give low values 1.04 | locus YER155C, strain BEM2, hits give low values 0.982 | locus YER167W, strain BCK2, hits give low values 0.99 | locus YFR010W, strain ubp6, hits give low values 0.982 | locus YGL078C, strain dbp3, hits give low values 0.981 | locus YGL086W, strain mad1, hits give low values 0.969 | locus YGL167C, strain pmr1, hits give low values 0.983 | locus YGL173C, strain kem1, hits give low values 1.02 | locus YGL227W, strain vid30, hits give low values 1.01 | locus YGL240W, strain doc1, hits give low values 1.03 | locus YGL248W, strain PDE1, hits give low values 0.997 | locus YGL253W, strain hxk2, hits give low values 0.997 | locus YGR135W, strain pre9, hits give low values 1.03 | locus YGR252W, strain gcn5, hits give low values 1.09 | locus YHR013C, strain ard1, hits give low values 0.998 | locus YHR027C, strain rpn1, hits give low values 0.989 | locus YHR030C, strain SLT2, hits give low values 0.992 and 0.959 | locus YHR079C, strain IRE1 (second series), hits give low values 0.992 | locus YHR079C, strain IRE1, hits give low values 0.969 | locus YHR094C, strain hxt1, hits give low values 0.986 | locus YHR129C, strain ARP1, hits give low values 1 | locus YHR142W, strain chs7, hits give low values 0.987 | locus YHR200W, strain rpn10, hits give low values 0.993 | locus YIL066C, strain RNR3, hits give low values 0.988 | locus YIL073C, strain SPO22, hits give low values 0.993 | locus YIL125W, strain kgd1, hits give low values 0.984 | locus YIR030C, strain dcg1, hits give low values 0.99 | locus YJL092W, strain hpr5, hits give low values 0.987 | locus YJL095W, strain BCK1 (second series), hits give low values 1 | locus YJL095W, strain BCK1, hits give low values 1.01 and 0.959 | locus YJL115W, strain asf1, hits give low values 0.969 | locus YJL129C, strain trk1, hits give low values 1 | locus YJL134W, strain LCB3, hits give low values 0.994 | locus YJL154C, strain vps35, hits give low values 0.989 | locus YJL164C, strain tpk1, hits give low values 0.996 | locus YJL166W, strain qcr8, hits give low values 1.03 | locus YJL168C, strain set2, hits give low values 0.992 | locus YJL187C, strain SWE1 (second series), hits give low values 0.992 | locus YJL187C, strain SWE1, hits give low values 1.01 | locus YJR043C, strain POL32, hits give low values 1.01 | locus YJR066W, strain TOR1, hits give low values 0.921 | locus YJR075W, strain HOC1, hits give low values 0.998 | locus YKL009W, strain mrt4, hits give low values 0.961 | locus YKL068W, hits give low values 0.989 | locus YKL085W, strain MDH1 (second series), hits give low values 0.984 | locus YKL085W, strain MDH1, hits give low values 0.984 | locus YKL160W, strain elf1, hits give low values 0.994 | locus YKL190W, strain CNB1, hits give low values 1.01 | locus YKR001C, strain vps1, hits give low values 0.983 | locus YKR026C, strain gcn3, hits give low values 0.993 | locus YKR091W, strain srl3, hits give low values 0.983 | locus YLL001W, strain dnm1, hits give low values 0.995 | locus YLL026W, hits give low values 1.01 | locus YLL041C, strain sdh2, hits give low values 0.985 | locus YLR027C, strain aat2, hits give low values 1.01 | locus YLR039C, strain RIC1, hits give low values 1.02 | locus YLR058C, strain SHM2, hits give low values 1 | locus YLR102C, strain apc9, hits give low values 0.991 | locus YLR113W, strain HOG1, hits give low values 0.951 | locus YLR221C, strain rsa3, hits give low values 1.03 | locus YLR258W, strain gsy2, hits give low values 1.02 | locus YLR262C, strain YPT6 (second series), hits give low values 0.995 | locus YLR262C, strain YPT6, hits give low values 1.04 | locus YLR268W, strain sec22, hits give low values 0.965 | locus YLR320W, strain mms22, hits give low values 1.05 | locus YLR330W, strain CHS5, hits give low values 0.99 | locus YLR342W, strain FKS1 (second series), hits give low values 1 | locus YLR342W, strain FKS1, hits give low values 1.01 | locus YLR357W, strain rsc2, hits give low values 0.973 | locus YLR370C, strain arc18, hits give low values 1.01 | locus YLR371W, strain rom2, hits give low values 0.974 | locus YLR384C, strain iki3, hits give low values 1 | locus YLR418C, strain cdc73, hits give low values 1.01 | locus YML016C, strain PPZ1, hits give low values 0.985 | locus YML032C, strain rad52, hits give low values 1.02 | locus YML120C, strain ndi1, hits give low values 0.994 | locus YML124C, strain tub3, hits give low values 0.994 | locus YMR058W, strain fet3, hits give low values 0.987 | locus YMR078C, strain ctf18, hits give low values 0.991 | locus YMR125W, strain sto1, hits give low values 0.955 | locus YMR129W, hits give low values 0.996 | locus YMR205C, strain PFK2, hits give low values 1.01 | locus YMR223W, strain ubp8, hits give low values 0.999 | locus YMR231W, strain pep5, hits give low values 1.01 | locus YMR263W, strain SAP30, hits give low values 1.01 | locus YMR307W, strain GAS1, hits give low values 1.01 | locus YNL067W, strain RPL9B, hits give low values 1.01 | locus YNL071W, strain lat1, hits give low values 1 | locus YNL183C, strain NPR1, hits give low values 0.898 | locus YNL209W, strain ssb2, hits give low values 0.995 | locus YNL233W, strain BNI4, hits give low values 0.997 | locus YNL248C, strain rpa49, hits give low values 0.99 | locus YNL250W, strain rad50, hits give low values 0.991 | locus YNL271C, strain bni1, hits give low values 0.976 | locus YNL298W, strain CLA4, hits give low values 0.988 | locus YNL307C, strain MCK1, hits give low values 0.977 | locus YNL322C, strain KRE1 (second series), hits give low values 0.99 | locus YNL322C, strain KRE1, hits give low values 0.997 | locus YNR049C, strain mso1, hits give low values 0.984 | locus YNR052C, strain pop2, hits give low values 0.988 | locus YOL012C, strain htz1 0.84 | locus YOL147C, strain pex11, hits give low values 0.993 | locus YOR001W, strain rrp6, hits give low values 1.01 | locus YOR061W, strain CKA2, hits give low values 0.991 | locus YOR069W, strain VPS5, hits give low values 0.992 | locus YOR070C, strain gyp1, hits give low values 1.01 | locus YOR080W, strain dia2, hits give low values 0.997 | locus YOR083W, strain WHI5, hits give low values 0.999 | locus YOR106W, strain vam3, hits give low values 0.999 | locus YOR136W, strain idh2, hits give low values 0.971 | locus YOR144C, strain elg1, hits give low values 0.989 | locus YOR184W, strain ser1, hits give low values 0.992 | locus YOR231W, strain MKK1, hits give low values 0.965 | locus YOR265W, strain rbl2, hits give low values 1.01 | locus YOR270C, strain vph1, hits give low values 1.02 | locus YOR290C, strain snf2, hits give low values 0.974 | locus YOR316C, strain cot1, hits give low values 0.986 | locus YPL051W, strain arl3, hits give low values 0.999 | locus YPL055C, strain LGE1, hits give low values 1.01 | locus YPL078C, strain atp4, hits give low values 0.994 | locus YPL106C, strain sse1, hits give low values 1.01 | locus YPL240C, strain hsp82, hits give low values 0.99 | locus YPL241C, strain CIN2, hits give low values 1.01 | locus YPL256C, strain CLN2, hits give low values 0.948 | locus YPR119W, strain clb2, hits give low values 0.99 | locus YPR141C, strain kar3, hits give low values 0.984 | locus YPR163C, strain tif3, hits give low values 0.992 | locus YPR167C, strain met16, hits give low values 0.996 | strain wtn01, hits give low values 0.93
